DRD3 agonist: activates the human D3 dopamine receptor | 0.58% of 410,000 active | AID 652048 | D3R DiscoveRx beta-arrestin cells, luminescence, 90 min | max activation, %; in the data active = max activation above about 30%; also: 0% is about no effect
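Cells at 1500/well, incubated overnight, then treated with pinned compounds (dopamine as control) for 90 min at 37 degrees C. DiscoveRx reagent added for 30 - 60 minutes at room temperature; luminescence read.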
PI4K2A inh: blocks human PI4K2A kinase activity; Q9BTU6; purified PI4K2A, ADP-Glo luminescence, 1 h; hits give low values; 0.13% of 420,000 active; activity change, negative = inhibition, % at 76.9 µM; in the data active = activity change below about -50%; inconclusive = mostly about -30% to -49%;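 also: -100% = wells without enzyme as full effect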
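PI4K2A activity was measured by ADP-Glo luminescence: enzyme (4 ug/mL stock) and phosphatidylinositol (1.2 mM stock) in Tris pH 7.5/MgCl2/EGTA/Triton X-100 buffer were reacted with ATP (300 microM stock) for one hour at ambient temperature.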
DRD3 antagonist: D3 dopamine receptor (human) antagonism | AID 652054 | 2.5% of 360,000 active | P35462 | D3R cells, DiscoveRx beta-arrestin luminescence, antagonist mode; hits give low values | max response, negative = inhibition, %; in the data active = max response below about -50%; inconclusive = no clear call, values can overlap the other calls; also: % is scaled to controls: 0 for no effect and ±100 for the full control effect
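Cells plated overnight at 1500 cells/well, then exposed to library compounds with dopamine controls for 90 minutes at 37 degrees C. DiscoveRx reagent added for 30–60 minutes at room temperature; luminescence read, quantitative HTS format.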
PI5P4Ka inh: PI5P4K alpha (human) kinase inhibition; PI5P4Kalpha enzyme, ADP-Glo luminescence, 60 min; hits give low values; max response, %; 1.2% of 330,000 active; active = max response of -50% or lower; inconclusive = between -30% and -50%; inactive = -30% or higher; also: value at the top dose of about 77 µM; % is scaled to controls: 0 for no effect and ±100 for the full control effect
Target sequence (P48426 whole entry, looked up): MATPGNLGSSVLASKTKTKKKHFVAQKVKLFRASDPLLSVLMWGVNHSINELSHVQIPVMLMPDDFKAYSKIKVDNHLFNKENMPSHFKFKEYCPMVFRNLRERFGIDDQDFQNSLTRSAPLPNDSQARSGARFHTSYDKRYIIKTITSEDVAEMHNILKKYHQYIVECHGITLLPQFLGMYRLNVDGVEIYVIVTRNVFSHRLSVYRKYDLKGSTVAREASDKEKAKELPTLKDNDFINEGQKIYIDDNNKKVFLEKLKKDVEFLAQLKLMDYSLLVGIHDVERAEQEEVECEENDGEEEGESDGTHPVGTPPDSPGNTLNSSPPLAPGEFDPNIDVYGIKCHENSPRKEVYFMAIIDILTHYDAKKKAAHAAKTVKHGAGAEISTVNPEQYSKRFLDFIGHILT
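qHTS, 1536-well: enzyme/substrate mix, compound by pin tool, 5 microM ATP final; RT 60 min; ADP-Glo reagents 1 (45 min) then 2 (30 min); luminescence.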
LDHA inh: LDHA (human) enzyme inhibition; P00338; activity change, % (values are at about 110 or 230 µM); purified LDHA, NADH/diaphorase-resazurin fluorescence; hits give low values; 0.15% of 480,000 active; AID 1347041; in the data active = activity change below about -30%; inconclusive = mostly about -25% to -30%;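 also: plate controls were DMSO wells for no effect and wells without enzyme for full effect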
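Human LDH5 (2 nM) was incubated with 0.06 mM NADH and 0.2 mM pyruvate for 5 min at room temperature in Tris pH 7.4. Remaining NADH was coupled through diaphorase/resazurin, and resorufin fluorescence was read at 0 and 20 min.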
* = called active by the depositor; ? = inconclusive; · = not tested or not shown. This is a sample that favours compounds with a hit; in the whole collection about 3.3% have one here.

SMILES | DRD3 agonist | PI4K2A inh | DRD3 antagonist | PI5P4Ka inh | LDHA inh
CNc1snc(C)c1C(=O)NCCc1ccc(OC)cc1 | · | · | · | · | 4.7
CN1CCN(c2nc3cc(C(F)(F)F)ccc3n3cccc23)CC1 | -72.2 | 3.1 | -51.5* | 5.7 | -4.6
CCN(CC)CCn1c(NCc2cc(OC)ccc2OC)nc2ccccc21 | -2.3 | -4.2 | -87.8* | -7.4 | -0.6
Cc1cc(C)c(C2C(C#N)=C(N)Oc3n[nH]c(C)c32)cc1CN1CCOCC1 (stereo not given) | -63.6 | 2.1 | -60.5* | · | -2.6
COc1ccccc1Nc1nc(N)nc(CN2CCC(Cc3ccccc3)CC2)n1 | -3.8 | 3.3 | -58.9* | · | -10.2
CCC(C)n1c(NC(=O)c2ccccc2)c(C#N)c2nc3ccccc3nc21 (stereo not given) | -2.4 | -56.2* | -10.9 | -7.8 | 19.5
Cn1c(-c2ccc3ccccc3n2)nc2cnccc21 | 11.6 | -2.3 | -59.0* | -1.3 | -2.1
CC1CCN(c2ccc3c(c2)S(=O)(=O)c2cccc(C(=O)NCc4ccc(F)cc4)c2C3=O)CC1 | 14.6 | 1.1 | 82.1 | 9.6 | -17.8
Cc1c(C(=O)NC2CCN(Cc3ccccc3)C2)oc2c(Cl)cccc12 (stereo not given) | -19.6 | 5.7 | -100.2* | 6.8 | 2.9
COCCCNCCCOc1ccc(Cl)cc1Br | -6.7 | 6.8 | ? | 1.1 | 0.0
Nc1c(C(=O)CSc2ccc3ccccc3n2)c(=O)[nH]c(=O)n1C1CC1 | · | · | · | · | -7.5
Cc1ccc2ccc3ccc(C)nc3c2n1 | -28.9 | 5.2 | 25.7 | -1.8 | ?
O=c1c(O)cccc2cc(O)c(O)c(O)c12 | 6.0 | ? | -7.3 | -83.4* | 8.1
O=S(=O)(c1ccc(Cl)cc1)N1CCCCCC1 | 1.2 | -3.7 | -9.5 | -4.0 | -2.4
O=C(Nc1ccc(CN2CCCCC2)cc1)Nc1ccc(Br)cc1Cl | -28.5 | 2.1 | -79.4* | -1.0 | -1.1
Cc1sc(NC(=O)/C=C/c2ccco2)c(C(=O)OC(C)C)c1C | 31.8* | -1.7 | 5.3 | -4.0 | -6.9
CN(C)CC/C=C1\c2cc(F)ccc2CSc2ccccc21 | -43.5 | 4.9 | -51.7* | -0.7 | -4.1
O=C(CCC1COc2ccccc2O1)Nc1ccccn1 (stereo not given) | -1.0 | -1.9 | -3.6 | 1.5 | 0.6
COc1ccc(OC)c(CCNC(=O)c2cc3c(s2)-c2ccccc2OC3)c1 | · | · | · | · | 12.6
CN1c2ccccc2C(O)=C(C(=S)Nc2ccc(F)c(Cl)c2)S1(=O)=O | -3.4 | -3.9 | 9.2 | ? | -6.6
N#CC1=C2SCN(Cc3ccccc3)CN2C(=O)CC1c1cccc2ccccc12 (stereo not given) | · | · | · | · | -3.0
O=C(CNc1ccc(F)c(Cl)c1)Nc1cc(Cl)ccc1-n1cncn1 | · | · | · | · | 8.7
CCc1nnc(NS(=O)(=O)c2ccc(NC(=S)NC(=O)c3ccc(Br)cc3)cc2)s1 | -15.5 | 2.1 | -65.4* | -21.8 | -8.1
CC1CCN(CCCOc2ccc(Br)cc2Cl)CC1 | -14.7 | 4.3 | -62.1* | -0.7 | -10.4
COCc1cc(C)nc(SCC[N+](C)(C)CC(=O)c2ccccc2)c1C#N | -10.9 | 0.4 | -54.6* | -4.7 | -10.1
SMILES | DRD3 agonist | PI4K2A inh | DRD3 antagonist | PI5P4Ka inh | LDHA inh
O=S(=O)(Nc1ccc2c(c1)CCC2)c1ccccc1Cl | · | · | · | · | -0.5
COc1cc(C(=O)OCCN2CCCCC2)ccc1O | -13.8 | -0.4 | -57.8* | -2.1 | -4.4
O=C(CN1CCCCC1)Nc1ccc(S(=O)(=O)NC2CCCCC2)cc1 | -8.5 | -2.6 | -50.6* | · | -14.9
CCOC(=O)C1=C(C)N(CCCC(=O)O)C(=O)NC1c1ccc(OC)cc1 (stereo not given) | 0.0 | -2.3 | 38.7 | -70.6* | 2.7
COc1ccc(NC(=O)CCC(=O)c2cccs2)cc1Cl | -6.2 | 3.6 | 0.0 | -0.6 | -3.9
O=C1C(Nc2ccccc2)=C(N2CCCCC2)C(=O)c2ccccc21 | -2.7 | -25.8 | -60.1* | 9.6 | 22.8
Cc1c(NC2=NS(=O)(=O)c3ccccc32)cccc1C(=O)O | · | · | · | · | -0.4
CCc1cccc2c(C(=O)COC(=O)c3cccc(C)c3)c[nH]c12 | · | · | · | · | -1.8
CC(=O)c1c(C)[nH]c(C(=O)OCc2cc(=O)oc3cc(C)c(C(C)C)cc23)c1C | · | · | · | · | 16.2
O=C(O)c1cc(S(=O)(=O)Nc2ccccc2C(=O)O)ccc1O | 2.6 | -2.7 | -6.9 | -53.7* | -4.4
CCNC(=O)c1ccccc1N | · | · | · | · | -2.4
O=C(/C=C/c1ccccc1)CCN1CCOCC1 | -9.9 | 10.6 | -14.6 | 7.0 | -3.8
Cn1c(CCN2CCN(c3ccccn3)CC2)nc2cc(NS(=O)(=O)c3ccc(Cl)cc3)ccc21 | -10.0 | -2.2 | -69.5* | 0.1 | 2.7
c1ccc(-c2ccccc2OCCN2CCCC2)cc1 | -23.3 | 12.5 | -62.9* | -0.1 | -18.0
Cc1cccc(NC(=O)Oc2ccc(Cl)c3cccnc23)c1 | -30.0 | -22.5 | -119.8* | 2.8 | 6.7
COc1ccc(CNC(=O)c2cccc3cn[nH]c23)cc1 | · | · | · | · | -3.9
COc1ccccc1NC1=C(N2CCCCC2)C(=O)c2ccccc2C1=O | -1.3 | -29.5 | -9.7 | 2.7 | 27.9
CC(=O)c1cccc(NC(=O)CSCc2ccc(Br)cc2)c1 | -26.1 | -8.2 | 0.0 | 7.8 | -4.9
COc1cc(OC)c2c(C)cc(=O)oc2c1C(CCN1CCOCC1)c1ccc2c(c1)OCO2 (stereo not given) | -60.2 | 4.0 | -69.3* | 2.0 | 0.6
Cc1ccc(Nc2n[nH]c(=S)s2)cc1 | -6.9 | -7.8 | -51.1* | -67.5* | -15.4
O=C(CC(NS(=O)(=O)c1ccc(Cl)cc1)c1ccco1)N1CCc2ccccc21 (stereo not given) | -3.3 | -5.2 | -69.0* | · | -8.4
COc1cc(C(=O)OCCCN2CCOCC2)ccc1O | -11.5 | -3.6 | -16.1 | 0.7 | -5.4
COCCn1c(=O)c2c(nc3n2CCCN3CCc2ccccc2)n(C)c1=O | 102.4* | 0.5 | 14.3 | -1.1 | -4.8
CCCCCCCOc1ccc(OC(=O)c2ccc(-c3ccc(CCC)cn3)cc2)cc1 | · | · | · | · | -1.5
O=C(CN1CCCC1)NC(c1ccccc1)c1ccccc1 | -4.6 | 3.1 | -7.8 | -1.6 | -14.5
SMILES | DRD3 agonist | PI4K2A inh | DRD3 antagonist | PI5P4Ka inh | LDHA inh
COc1ccc(NC(=O)CCS(=O)(=O)c2ccc3c(c2)OCCO3)cc1OC(F)F | · | · | · | · | 12.5
CCC1CCC(N2CCN(c3ccccc3F)CC2)CC1 (stereo not given) | -14.8 | 4.2 | -77.5* | -5.1 | -9.4
CCN(CC)S(=O)(=O)c1ccc2c(c1)CC(C(=O)NCc1ccccc1Cl)N2C(C)=O (stereo not given) | · | · | · | · | 2.6
O=C(N/N=C/c1ccccc1)c1cccs1 | · | · | · | · | -1.8
COc1ccc(N(Cc2cccs2)C(=O)Cn2nnc(-c3cccc(OC)c3)n2)cc1 | · | · | · | · | -4.3
COc1ccc(Oc2ccc3c(C(F)(F)F)cc(C(F)(F)F)nc3n2)cc1 | -10.2 | -2.8 | -21.1 | · | -1.1
Cc1c(C#N)c(NC(=O)CN2CCN(C(=O)C3CC3)CC2)n(C2CCCCC2)c1C | · | · | · | · | 10.1
Brc1ccc(-c2cn3nc4c(nc3n2)CCCC4)cc1 | -7.5 | -2.3 | -0.1 | -12.7 | -1.7
Cc1ccc(CN2CCN(C/C=C/c3ccc(F)cc3)CC2CCO)o1 (stereo not given) | -13.7 | 2.8 | -92.9* | -1.3 | -7.6
COc1ccc(-c2[nH]ncc2/C=N/NC(=O)c2ccc(Br)cc2)c(OC)c1 | -37.7 | -4.2 | -65.5* | -19.9 | 1.0
O=c1c2ccccc2sn1-c1ccc(Cl)cc1 | -13.9 | -9.3 | -17.3 | -99.5* | -51.8*
CCOC(=O)CN1C(=O)C2Cc3ccccc3CN2C1=S (stereo not given) | -5.4 | 2.6 | 0.0 | 0.5 | -30.7*

From PubChem
